Hits are enriched below; roughly 8% of the tested compounds scored in any of these assays.
KB-V1 cytotox: KB-V1 MDR subline cytotoxicity | KB-V1 MDR cells viability, CellTiter-Glo, 72 h | Potency, µM (titrated, usually from 46.1 µM), actives largely listed as cytotoxic | 3.4% of 400,000 active; further: on the % scale 0 is the no-effect control and ±100 the full control effect; nearly all actives have a fitted effect of over 60% in size
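Drug-selected KB-V1 cells, grown in DMEM lacking phenol red with 10% FBS, receive compound titrations; after three days at 37 degrees C, surviving cell ATP is quantified by CellTiter-Glo luminescence and responses normalized and curve-fitted.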
HT1080 IDH1KD tx: HT-1080 IDH1 knockdown cell toxicity (counter line); 2% of 360,000 active; AID 686971; Potency, µM (doses to about 46.1 µM), inactives show at the top dose activity, negative = toxicity, usual class: cytotoxic; HT-1080 IDH1 knockdown viability, ATP luminescence, 48 h;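 further: 0% = DMSO wells and -100% = cell-free medium wells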
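Using the IDH1-knockdown HT-1080 line run in the same batch and compound series as the NT line, viability after 48 h at 37 °C was determined by CellTiter-Glo luminescence and expressed as % activity.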
HT1080-NT tox: kills 2HG-producing HT-1080-NT fibrosarcoma cells; HT-1080-NT fibrosarcoma viability, CellTiter-Glo ATP luminescence, 48 h; Potency, µM (highest dose often 46.1 µM), for the others: at the highest dose activity, negative = less viability, usual class: cytotoxic; 1.6% of 360,000 active; AID 686970;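 further: NT is the 2HG producing partner of a matched IDH1 knockdown line; 0% = DMSO-treated cells and -100% = media-only wells without cells; nearly all actives have a fitted effect of over 55% in size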
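Toxicity toward the 2HG-producing NT line was scored as %Activity, normalised to DMSO and no-cell wells, from CellTiter-Glo luminescence after 48 hours' treatment.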
KB-3-1 cytotox: KB-3-1 parental cell cytotoxicity; 1.4% of 400,000 active; Potency, µM (series often up to 46.1 µM), actives largely listed as cytotoxic; AID 1347075; KB-3-1 viability, CellTiter-Glo ATP luminescence, 72 h; further: on the % scale 0 is the no-effect control and ±100 the full control effect; nearly all actives have a fitted effect of over 60% in size
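Luminescent ATP read-out (CellTiter-Glo) measures survival of drug-naive KB-3-1 cells after 72 h compound exposure at 37 °C. Titration series was screened from lowest to highest concentration, with DMSO vehicle plates as background controls.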
SW480 rerep: inducers of DNA re-replication in SW480 colon cancer cells; SW480 DNA re-replication, Hoechst DNA content imaging, 48 h; Potency, µM (highest dose often 46.1 µM), without a hit: at the top dose re-replication activation, usual class: activators; 1.8% of 340,000 active; further: % of control where 0% means no effect; nearly all actives have a fitted effect of over 55% in size
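Hoechst fluorescence of nuclei (405 nm excitation, 500-530 nm emission) measured by plate-scanning imager after 48 hr compound exposure at 37 C; re-replication scored as increased number of nuclei with elevated intensity.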
MCF10A rerep: induces DNA re-replication in MCF 10a normal breast cells; MCF 10A DNA re-replication, Hoechst nuclear intensity, 48 h; Potency, µM (top dose mostly 46.1 µM), without a hit: top-dose activity, positive = re-replication, usual class: activators; 2.9% of 350,000 active; further: % of control where 0% means no effect; nearly all actives have a fitted effect of over 50% in size
Numbers without * were called inactive; i = inactive; u = inconclusive; x = no result given; [ ] = remark or other dose. The call rests on the fitted dose curve; in most records, active means well fitted curve in the direction sought with a large enough effect; inconclusive means small, poorly fitted or top-dose-only effect, or another doubt; inactive means no such curve, though single readings can be large; an effect the other way counts as inactive or inconclusive. Potency means the concentration at half of the fitted maximal effect.

SMILES	KB-V1 cytotox	HT1080 IDH1KD tx	HT1080-NT tox	KB-3-1 cytotox	SW480 rerep	MCF10A rerep
COC(=O)[C@@]1(Cc2ccc(OC)cc2)[C@H]2c3cc(C(=O)N(C)C)n(Cc4ccc(OC(F)(F)F)cc4)c3C[C@H]2CN1C(=O)c1ccccc1	u	-22%	-19%	u	18µM*	u
Cc1ccc(-n2nc3c(c2NC(=O)C2CC2)CS(=O)(=O)C3)cc1C	i	6%	8%	i	-10%	0%
CC1=NN(C(=O)c2c(Br)cnn2C)C(O)(C(F)(F)F)C1 (stereo not drawn)	i	14%	4%	i	-3%	-10%
COc1cc(/C=C/c2ccc3cccc([N+](=O)[O-])c3n2)ccc1OCC(=O)O	i	1%	7%	i	-1%	1%
O=C(CCC(=O)c1cccs1)NCc1ccc(F)cc1	i	11%	2%	i	0%	-1%
CCn1c(C(=O)N2CCC(Cc3ccccc3)CC2)cc2sccc21	i	-5%	1%	i	1%	21µM*
COc1ccc(C2CC(c3cccc(C(F)(F)F)c3)=NN2c2ccc(S(N)(=O)=O)cc2)cc1 (stereo not drawn)	u	-28%	u	u	u	u
N#C/C(=C/c1ccccc1OCc1ccc(F)cc1)c1ccc(C(=O)O)cc1	u	-1%	0%	i	u	4%
CCOC(=O)C1=C(C)N(C)C(C)=C(C(=O)OCC)C1c1ccc(Cl)cc1	u	23µM*	u	i	u	23µM*
COc1ccc(C(=O)CC(SCC(NC(C)=O)C(=O)O)c2ccc(Cl)cc2)cc1OC (stereo not drawn)	13µM*	11%	0%	i	u	21%
C=CCn1c(SCc2nc3ccccc3c(=O)[nH]2)nc2scc(C3CC3)c2c1=O	i	-13%	-20%	i	u	21µM*
O=C(NCCOc1cccc(Oc2ccccc2)c1)c1cc(-n2cnnc2)ccc1Cl	16µM*	u	-15%	i	0%	3%
CC(C)c1ccc2oc(-c3cc(N)ccc3O)nc2c1	18µM*	-20%	-10%	i	6%	29%
O=C1NC2C(NC(=O)N2C2CCCCC2)N1C1CCCCC1 (stereo not drawn)	i	9%	13%	i	-5%[9.22 µM]	-3%
Cc1[nH]c2ccccc2c1C(O)CN1CCN(c2cccc(C(F)(F)F)c2)CC1 (stereo not drawn)	u	u	u	15µM*	-2%[9.22 µM]	u
COc1cccc(NC(=O)CSC2=NN3CCCC(=O)N=C3S2)c1	i	-16%	-2%	i	2%	8%
CCOC(=O)c1ccc(N2C(=O)c3n[nH]c(C)c3C2c2ccccc2)cc1 (stereo not drawn)	13µM*	-2%	-12%	i	0%	29%
Cc1ccc(-c2csc(N(CC3CCCO3)C(=O)c3ccco3)n2)cc1 (stereo not drawn)	u	u	-25%	u	u	21µM*
CCCCCC(O)(c1ccc(OC)cc1)C(CN1CCOCC1)c1ccccc1 (stereo not drawn)	13µM*	u	u	u	u	16µM*
O=C(N/N=C/c1cccs1)c1cc(-c2ccc3ccccc3c2)n[nH]1	u	u	u	i	u	u
CCOC(=O)CNC(=O)C1CCCN(c2ncccn2)C1 (stereo not drawn)	i	4%	-7%	i	0.26µM*	17%
O=C(Nc1ccnn1C1CCN(Cc2ccc(CO)o2)CC1)c1ccccc1	u	0%	-11%	i	-5%	3%
CCCCCCCCCN(CCCCCCCCC)c1ccc(/C=C/c2ccnc3ccccc23)cc1	i	x	x	i	x	x
Cc1noc2ncnc(N3CCCCC3)c12	i	3%	2%	i	-14%	16%
COc1cccc(CN2CCC2(C)C(=O)Nc2cccc3cccnc23)c1F (stereo not drawn)	7.3µM*	13µM*	23µM*	7.3µM*	x	x
